From PubChem BioAssay (NCI)
About 79,000 compounds went through this panel and 15% of them were active in at least one assay; those are over-represented in the sample as a whole. Unmarked numbers belong to inactive results. The source made the active and inactive calls. No stated cut-off is given here; in the data, active means growth inhibition above about 70%; inactive means the rest.

Assay: NCI Yeast Anticancer Drug Screen. Data for the mgt1 strain (AID 153)
Conditions: S. cerevisiae mgt1 mutant growth inhibition; at 33.0 µM; active compounds read high
Method in brief: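 Genetically defined yeast (mgt1) treated with compound; inhibition of growth expressed against vehicle-treated controls.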
`C1=CCN([B-](c2ccccc2)[C+]2CCCCC2)C=C1` showed a growth inhibition of 44%.
With `CC/C(=C(\c1ccccc1)c1ccc(OCC[N+](C)(C)C)cc1)c1ccccc1` the growth inhibition was 99% (active).
For `O=S(=O)(c1cccc(C(F)(F)F)c1)N1c2ccccc2-n2cccc2C1c1cccnc1` (stereo unspecified), the growth inhibition was 94% (active).
`Nc1ccc2c(c1)C(=O)c1c(F)cccc1-2` showed a growth inhibition of 13%.
In the case of `CN(C)/C(=N/C(=S)Nc1ccccc1)SCc1ccccc1`, the growth inhibition was 11%.
In the case of `CCN(CC)C(=S)N/N=C(\C)c1ccccc1O`, the growth inhibition was 98% (active).
With `CC(C)OC(=O)NNc1cc(Cl)ccc1Cl` the growth inhibition was 21%.
With `CC(C)CCC[C@@H](C)[C@H]1CC[C@H]2[C@@H]3CC[C@H]4C[C@H](N)CC[C@]4(C)[C@H]3CC[C@]12C` the growth inhibition was -2%.
In the case of `O=C1c2ccccc2-c2ccc(N=Cc3ccccc3)cc21`, the growth inhibition was -1%.

Same assay, conditions: S. cerevisiae mgt1 mutant growth inhibition; at 100.0 µM; active compounds read high
With `COc1ccc2nc3cccc([N+](=O)[O-])c3c(NCCNCCN(C)C)c2c1` the growth inhibition was 5%.
`Cc1cccc(/C=N/NC(=S)NC2CCCCC2)n1` gave a growth inhibition of 21%.
`COC(=O)C(=O)c1c(-c2ccc(Cl)c(Cl)c2)[nH]c2[nH]n(-c3ccccc3)c(=O)c2c1=O` gave a growth inhibition of 68%.
With `c1ccc([P+](CCN2Cc3ccccc3C2)(c2ccccc2)c2ccccc2)cc1` the growth inhibition was 95% (active).
Compound `Cc1cc(C)c2[s+]snc2c1` has a growth inhibition of 23%.
For `CC(C)(Br)C(=O)/C=C/c1ccccc1`, the growth inhibition was 15%.
For `Cc1ccc(S(=O)(=O)NC(=O)C2C(=O)CC3(CCCCC3)CC2=O)cc1`, the growth inhibition was 85% (active).
With `NC(=S)N1N=C2c3ccccc3CC[C@H]2[C@@H]1c1ccc(Cl)cc1` the growth inhibition was 85% (active).
In the case of `O=[N+]([O-])/C=C/c1cc2ccc3ccccc3c2[nH]1`, the growth inhibition was 93% (active).
For `O=C1C(=C2CCCC2)CCC1CN1CCCCC1` (stereo unspecified), the growth inhibition was 95% (active).
For `OC(CC(O)(C(F)(F)F)C(F)(F)F)c1ccc(C(O)CC(O)(C(F)(F)F)C(F)(F)F)cc1` (stereo unspecified), the growth inhibition was 99% (active).
In the case of `COc1cc2c(cc1OC)[C@@H](Nc1ccc(C#N)cc1)C1COC(=O)[C@@H]1C2c1cc(OC)c(O)c(OC)c1` (stereo partly specified), the growth inhibition was 83% (active).
With `O=c1cccccc1[O-].O=c1cccccc1[O-].O=c1cccccc1[O-].[Eu+3]` the growth inhibition was 98% (active).
For `O=C1c2ccccc2C(=O)c2sc(Nc3ccccc3Cl)nc21`, the growth inhibition was 98% (active).
For `NC(CCCCCCCCCCCCC(N)C(=O)c1ccccc1)C(=O)c1ccccc1` (stereo unspecified), the growth inhibition was 94% (active).
With `CC1=C(C)C(=O)C2=C(OCCO2)C1=O` the growth inhibition was 43%.
In the case of `c1ccc(-c2cc(C3CO3)c3ccccc3n2)cc1` (stereo unspecified), the growth inhibition was 99% (active).
In the case of `S=C1C(=Nc2ccccc2)N(c2ccccc2)/C(=N\c2ccccn2)N1c1ccccc1`, the growth inhibition was 97% (active).
For `CCC(OC(C)=O)C1CC(C(C)C)CCC1C` (stereo unspecified), the growth inhibition was 82% (active).
With `CC(C)=CCc1c2c(c(O)c3c(=O)c(-c4ccc(O)c(O)c4)coc13)C=CC(C)(C)O2` the growth inhibition was 87% (active).
With `O=C(NC(N1CCN(c2cc3c(cc2F)c(=O)c(C(=O)O)cn3C2CC2)CC1)(C(F)(F)F)C(F)(F)F)c1ccccc1` the growth inhibition was 42%.
In the case of `Fc1cc(F)c(F)c(S)c1F`, the growth inhibition was 97% (active).
In the case of `COc1ccc2cc3c4cc5c(cc4cc[n+]3cc2c1OC)OCO5`, the growth inhibition was 97% (active).
With `CCCCCCCCNCCCCCCCC` the growth inhibition was 100% (active).
For `Nc1cc(Cl)ccc1Nc1ccccc1`, the growth inhibition was 85% (active).
With `O=C(/C(=C/c1ccc(O)cc1)c1ccccc1)c1ccccc1` the growth inhibition was 89% (active).
For `O=Cc1ccccc1C=O`, the growth inhibition was 91% (active).
In the case of `C1=CCN([B-](c2ccccc2)[C+]2CCCCC2)C=C1`, the growth inhibition was 99% (active).
In the case of `CC/C(=C(\c1ccccc1)c1ccc(OCC[N+](C)(C)C)cc1)c1ccccc1`, the growth inhibition was 99% (active).
In the case of `O=S(=O)(c1cccc(C(F)(F)F)c1)N1c2ccccc2-n2cccc2C1c1cccnc1` (stereo unspecified), the growth inhibition was 92% (active).
With `Nc1ccc2c(c1)C(=O)c1c(F)cccc1-2` the growth inhibition was 74% (active).
`CN(C)/C(=N/C(=S)Nc1ccccc1)SCc1ccccc1` gave a growth inhibition of 16%.
In the case of `CCN(CC)C(=S)N/N=C(\C)c1ccccc1O`, the growth inhibition was 99% (active).
For `CC(C)OC(=O)NNc1cc(Cl)ccc1Cl`, the growth inhibition was 88% (active).
With `CC(C)CCC[C@@H](C)[C@H]1CC[C@H]2[C@@H]3CC[C@H]4C[C@H](N)CC[C@]4(C)[C@H]3CC[C@]12C` the growth inhibition was 2%.
Work on `O=C1c2ccccc2-c2ccc(N=Cc3ccccc3)cc21` yielded a growth inhibition of 58%.

Assay: NCI Yeast Anticancer Drug Screen. Data for the rad50 strain (AID 155);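 further: 0% = growth of vehicle-only cultures of the same strain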
Conditions: S. cerevisiae rad50 strain growth inhibition; at 1.2 µM; active compounds read high
Method in brief: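 Yeast carrying a defined DNA repair defect were exposed to test compounds, and growth was compared with vehicle-treated controls to give percent inhibition.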
With `COc1ccc2nc3cccc([N+](=O)[O-])c3c(NCCNCCN(C)C)c2c1` the growth inhibition was -4%.
Work on `Cc1cccc(/C=N/NC(=S)NC2CCCCC2)n1` yielded a growth inhibition of -7%.
`COC(=O)C(=O)c1c(-c2ccc(Cl)c(Cl)c2)[nH]c2[nH]n(-c3ccccc3)c(=O)c2c1=O` showed a growth inhibition of 0%.
Work on `c1ccc([P+](CCN2Cc3ccccc3C2)(c2ccccc2)c2ccccc2)cc1` yielded a growth inhibition of 30%.
With `Cc1cc(C)c2[s+]snc2c1` the growth inhibition was 0%.
Compound `CC(C)(Br)C(=O)/C=C/c1ccccc1` has a growth inhibition of 6%.
Work on `Cc1ccc(S(=O)(=O)NC(=O)C2C(=O)CC3(CCCCC3)CC2=O)cc1` yielded a growth inhibition of -12%.
`NC(=S)N1N=C2c3ccccc3CC[C@H]2[C@@H]1c1ccc(Cl)cc1` gave a growth inhibition of -6%.
`O=[N+]([O-])/C=C/c1cc2ccc3ccccc3c2[nH]1` showed a growth inhibition of 39%.
Work on `O=C1C(=C2CCCC2)CCC1CN1CCCCC1` (stereo unspecified) yielded a growth inhibition of 2%.
Compound `OC(CC(O)(C(F)(F)F)C(F)(F)F)c1ccc(C(O)CC(O)(C(F)(F)F)C(F)(F)F)cc1` (stereo unspecified) has a growth inhibition of 35%.
`COc1cc2c(cc1OC)[C@@H](Nc1ccc(C#N)cc1)C1COC(=O)[C@@H]1C2c1cc(OC)c(O)c(OC)c1` (stereo partly specified) gave a growth inhibition of 24%.
With `O=c1cccccc1[O-].O=c1cccccc1[O-].O=c1cccccc1[O-].[Eu+3]` the growth inhibition was 6%.
For `O=C1c2ccccc2C(=O)c2sc(Nc3ccccc3Cl)nc21`, the growth inhibition was -1%.
With `NC(CCCCCCCCCCCCC(N)C(=O)c1ccccc1)C(=O)c1ccccc1` (stereo unspecified) the growth inhibition was -3%.
Work on `CC1=C(C)C(=O)C2=C(OCCO2)C1=O` yielded a growth inhibition of -3%.
`c1ccc(-c2cc(C3CO3)c3ccccc3n2)cc1` (stereo unspecified) gave a growth inhibition of -4%.
With `S=C1C(=Nc2ccccc2)N(c2ccccc2)/C(=N\c2ccccn2)N1c1ccccc1` the growth inhibition was -3%.
With `CCC(OC(C)=O)C1CC(C(C)C)CCC1C` (stereo unspecified) the growth inhibition was 4%.
For `CC(C)=CCc1c2c(c(O)c3c(=O)c(-c4ccc(O)c(O)c4)coc13)C=CC(C)(C)O2`, the growth inhibition was -36%.
Compound `O=C(NC(N1CCN(c2cc3c(cc2F)c(=O)c(C(=O)O)cn3C2CC2)CC1)(C(F)(F)F)C(F)(F)F)c1ccccc1` has a growth inhibition of -1%.
`Fc1cc(F)c(F)c(S)c1F` gave a growth inhibition of -43%.
For `COc1ccc2cc3c4cc5c(cc4cc[n+]3cc2c1OC)OCO5`, the growth inhibition was 33%.
`CCCCCCCCNCCCCCCCC` gave a growth inhibition of 6%.
Compound `Nc1cc(Cl)ccc1Nc1ccccc1` has a growth inhibition of -21%.
For `O=C(/C(=C/c1ccc(O)cc1)c1ccccc1)c1ccccc1`, the growth inhibition was -8%.
`O=Cc1ccccc1C=O` showed a growth inhibition of 14%.
In the case of `C1=CCN([B-](c2ccccc2)[C+]2CCCCC2)C=C1`, the growth inhibition was -3%.
`CC/C(=C(\c1ccccc1)c1ccc(OCC[N+](C)(C)C)cc1)c1ccccc1` showed a growth inhibition of 7%.
`O=S(=O)(c1cccc(C(F)(F)F)c1)N1c2ccccc2-n2cccc2C1c1cccnc1` (stereo unspecified) gave a growth inhibition of -15%.
For `Nc1ccc2c(c1)C(=O)c1c(F)cccc1-2`, the growth inhibition was -4%.
In the case of `CN(C)/C(=N/C(=S)Nc1ccccc1)SCc1ccccc1`, the growth inhibition was -5%.
In the case of `CCN(CC)C(=S)N/N=C(\C)c1ccccc1O`, the growth inhibition was 0%.
For `CC(C)OC(=O)NNc1cc(Cl)ccc1Cl`, the growth inhibition was -3%.
Compound `CC(C)CCC[C@@H](C)[C@H]1CC[C@H]2[C@@H]3CC[C@H]4C[C@H](N)CC[C@]4(C)[C@H]3CC[C@]12C` has a growth inhibition of 1%.
`O=C1c2ccccc2-c2ccc(N=Cc3ccccc3)cc21` showed a growth inhibition of -14%.
